The supplement of paper PMC10732440
± gives the standard deviation of the averaged measurements.

The compounds below were run on Caenorhabditis elegans N2 infected with Nematocida parisii ERTm1 (assay: progeny production relative to DMSO uninfected control; higher = more progeny despite microsporidia infection (inhibition of infection with low host toxicity)). Settings: infection time 6 days; 40 µM.
Experimental: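 Bleach-synchronised C. elegans N2 L1 larvae (100 per well) were grown in 96-well plates in K-medium with 5x E. coli OP50 and 15,000 N. parisii spores/uL, plus Pandemic Response Box compound at 100 uM or 40 uM (1% DMSO), for 6 days at 21 C with shaking. Worms were stained with Rose Bengal, scanned on a flatbed scanner and counted with WorMachine. Progeny production is given as % of the DMSO uninfected control (triplicate wells), so higher values mean the compound restores progeny despite infection.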

Q: With O=C(NCc1cccc2ccccc12)c1cccs1 as the compound, how does the progeny production read?
A: The progeny production was 3.62 ± 2.1%.

Q: How did the progeny production turn out when CCCCCCCCCN1C[C@@H](O)[C@H](O)[C@@H](O)[C@@H]1CO was run?
A: Its progeny production is 6.57 ± 1.1%.

Q: How did the progeny production turn out when NCC(=O)Nc1ccc(-n2nc(C(F)(F)F)cc2-c2ccc3c(ccc4ccccc43)c2)cc1 was run?
A: The progeny production was 4.52 ± 2.6%.

Q: With CONC(=N)c1ccc(-c2ccc(-c3ccc(C(=N)NOC)cc3)o2)cc1 as the compound, how does the progeny production read?
A: The progeny production was 5.44 ± 1.7%.

Q: For CC(=N)N1CC[C@H](SC2=C(C(=O)O)N3C(=O)[C@@H]([C@@H](C)O)[C@H]3C2)C1, which progeny production is on record?
A: Its progeny production is 4.18 ± 0.82%.

Q: With Fc1cccc(Cl)c1C1CC(c2ccc(Cl)cc2)Nc2nnnn21 (stereo not given) as the compound, how does the progeny production read?
A: Its progeny production is 4.5 ± 4.2%.

Q: CCc1c(O)nc2ccc(F)cc2c1OCC1CCC1 was tested. Which progeny production did it give?
A: Its progeny production is 6.76 ± 3.3%.

Q: O=C(CCCC(F)(F)F)N1CCC(c2nc(-c3nccs3)no2)CC1 was tested. Which progeny production did it give?
A: The progeny production was 5.21 ± 1.1%.

Q: For N#Cc1cc([N+](=O)[O-])ccc1Oc1ccccc1Cl, which progeny production is on record?
A: Its progeny production is 5.2 ± 2%.

Q: Which progeny production does the source give for O=C1[C@H](CC[C@H](O)c2ccc(F)cc2)[C@@H](c2ccc(O)cc2)N1c1ccc(F)cc1 here?
A: The progeny production was 6.94 ± 2.7%.

Q: For Oc1c(C(Nc2ccccn2)c2ccccc2)ccc2cccnc12 (stereo not given), which progeny production is on record?
A: The progeny production was 8.66 ± 7.6%.

Q: Which progeny production does the source give for O=C(NCc1ccc(F)cc1)c1c(O)c2ncccc2[nH]c1=O here?
A: Its progeny production is 5.38 ± 2.2%.

Q: For O=C(Nc1nnc(-c2ccccc2)o1)c1ccc(F)cc1, which progeny production is on record?
A: Its progeny production is 5.03 ± 1.8%.

Q: O=C(c1ccc(F)cc1)N1CCN2C(=O)c3ccccc3C12c1ccccc1 (stereo not given) was tested. Which progeny production did it give?
A: The progeny production was 2.5 ± 1.4%.

Q: How did the progeny production turn out when Nc1cnn(C2OC(CO)C(O)C2O)c(=O)n1 (stereo not given) was run?
A: The progeny production was 3.5 ± 1.1%.

Q: CSc1ccc2c(c1)C(N1CCN(C)CC1)Cc1ccccc1S2 (stereo not given) was tested. Which progeny production did it give?
A: Its progeny production is 5.75 ± 2.9%.

Q: Which progeny production does the source give for O=C(N[C@H](CCS)C(=O)N[C@H](Cc1ccccc1)C(=O)O)c1cc2ccccc2[nH]1 here?
A: Its progeny production is 6.68 ± 3.5%.

Q: Clc1ccc(COC(Cn2ccnc2)c2ccc(Cl)cc2Cl)c(Cl)c1 (stereo not given) was tested. Which progeny production did it give?
A: Its progeny production is 4.89 ± 1.7%.

Q: How did the progeny production turn out when CC[C@H](NC(=O)[C@H](C)NC)C(=O)N1C[C@@H](O)C[C@H]1Cc1c(-c2[nH]c3cc(F)ccc3c2C[C@@H]2C[C@H](O)CN2C(=O)[C@H](CC)NC(=O)[C@H](C)NC)[nH]c2cc(F)ccc12 was run?
A: The progeny production was 6.99 ± 3.1%.

Q: Which progeny production does the source give for CC1=C(/C=C/C(C)=C/C=C/C(C)=C/C(=O)Nc2ccc(O)cc2)C(C)(C)CCC1 here?
A: Its progeny production is 3.02 ± 2.2%.

Same assay, conditions: infection time 6 days; 100 µM

Q: Which progeny production does the source give for O=C(NCc1cccc2ccccc12)c1cccs1 here?
A: The progeny production was 12.9 ± 10%.

Q: How did the progeny production turn out when CCCCCCCCCN1C[C@@H](O)[C@H](O)[C@@H](O)[C@@H]1CO was run?
A: Its progeny production is 11.9 ± 5.5%.

Q: NCC(=O)Nc1ccc(-n2nc(C(F)(F)F)cc2-c2ccc3c(ccc4ccccc43)c2)cc1 was tested. Which progeny production did it give?
A: Its progeny production is 11.9 ± 7%.

Q: With CONC(=N)c1ccc(-c2ccc(-c3ccc(C(=N)NOC)cc3)o2)cc1 as the compound, how does the progeny production read?
A: Its progeny production is 14.6 ± 6%.

Q: Which progeny production does the source give for CC(=N)N1CC[C@H](SC2=C(C(=O)O)N3C(=O)[C@@H]([C@@H](C)O)[C@H]3C2)C1 here?
A: The progeny production was 11.1 ± 7.9%.

Q: Fc1cccc(Cl)c1C1CC(c2ccc(Cl)cc2)Nc2nnnn21 (stereo not given) was tested. Which progeny production did it give?
A: Its progeny production is 7.47 ± 2.1%.

Q: For CCc1c(O)nc2ccc(F)cc2c1OCC1CCC1, which progeny production is on record?
A: The progeny production was 16.2 ± 9.1%.

Q: How did the progeny production turn out when O=C(CCCC(F)(F)F)N1CCC(c2nc(-c3nccs3)no2)CC1 was run?
A: Its progeny production is 8.6 ± 8.7%.

Q: N#Cc1cc([N+](=O)[O-])ccc1Oc1ccccc1Cl was tested. Which progeny production did it give?
A: Its progeny production is 14.5 ± 8.1%.

Q: For O=C1[C@H](CC[C@H](O)c2ccc(F)cc2)[C@@H](c2ccc(O)cc2)N1c1ccc(F)cc1, which progeny production is on record?
A: Its progeny production is 21 ± 14%.

Q: Which progeny production does the source give for Oc1c(C(Nc2ccccn2)c2ccccc2)ccc2cccnc12 (stereo not given) here?
A: The progeny production was 9.12 ± 7.2%.

Q: With O=C(NCc1ccc(F)cc1)c1c(O)c2ncccc2[nH]c1=O as the compound, how does the progeny production read?
A: The progeny production was 16 ± 8.6%.

Q: How did the progeny production turn out when O=C(Nc1nnc(-c2ccccc2)o1)c1ccc(F)cc1 was run?
A: The progeny production was 6.37 ± 4.7%.

Q: For O=C(c1ccc(F)cc1)N1CCN2C(=O)c3ccccc3C12c1ccccc1 (stereo not given), which progeny production is on record?
A: The progeny production was 7.13 ± 5%.

Q: With Nc1cnn(C2OC(CO)C(O)C2O)c(=O)n1 (stereo not given) as the compound, how does the progeny production read?
A: Its progeny production is 13.1 ± 5.4%.

Q: How did the progeny production turn out when CSc1ccc2c(c1)C(N1CCN(C)CC1)Cc1ccccc1S2 (stereo not given) was run?
A: Its progeny production is 13.9 ± 9%.

Q: For O=C(N[C@H](CCS)C(=O)N[C@H](Cc1ccccc1)C(=O)O)c1cc2ccccc2[nH]1, which progeny production is on record?
A: Its progeny production is 11.3 ± 6.7%.

Q: How did the progeny production turn out when Clc1ccc(COC(Cn2ccnc2)c2ccc(Cl)cc2Cl)c(Cl)c1 (stereo not given) was run?
A: The progeny production was 8.86 ± 1.6%.

Q: For CC[C@H](NC(=O)[C@H](C)NC)C(=O)N1C[C@@H](O)C[C@H]1Cc1c(-c2[nH]c3cc(F)ccc3c2C[C@@H]2C[C@H](O)CN2C(=O)[C@H](CC)NC(=O)[C@H](C)NC)[nH]c2cc(F)ccc12, which progeny production is on record?
A: The progeny production was 17.7 ± 7.7%.

Q: How did the progeny production turn out when CC1=C(/C=C/C(C)=C/C=C/C(C)=C/C(=O)Nc2ccc(O)cc2)C(C)(C)CCC1 was run?
A: Its progeny production is 11.6 ± 9.7%.
